# Hits are enriched below; roughly 2.4% of the tested compounds scored in any of these assays.
# ADAM17 inh = ADAM17 inhibitors, primary screen, biochemical, QFRET; 370,000 tested, 0.83% active; inhibition, % at 6.95 µM; Disintegrin and metalloproteinase domain-containing protein 17 (Homo sapiens), P78536; recombinant ADAM17, EDANS/DABCYL FRET peptide cleavage;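 active = inhibition above the mean of compounds lying between control limits plus 3 SD, set per campaign, cut at about 8.5% in these data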;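 also: 0% = DMSO-only wells as the low control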
# A3G deaminase = APOBEC3G DNA deaminase inhibitors, primary screen, biochemical, fluorescence, single-stranded DNA substrate, uHTS; DNA dC->dU-editing enzyme APOBEC-3G (Homo sapiens), Q9HC16; recombinant A3G, ssDNA deamination FAM/TAMRA fluorescence; inhibition, % at 20 µM; 330,000 tested, 0.28% active; AID 493012, 2011;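 active = inhibition of at least 40% at 20 µM, with no more than 30% in the related APOBEC3A deaminase screen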;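 also: plate controls were DMSO wells with A3G for no effect and wells lacking A3G enzyme for full effect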
# ADAM10 inh = human ADAM10 inhibitors, primary screen, biochemical, QFRET, HTS; recombinant ADAM10, EDANS/DABCYL FRET peptide cleavage, 3 h; inhibition, % at 7 µM; 370,000 tested, 0.62% active; Disintegrin and metalloproteinase domain-containing protein 10 (Homo sapiens), O14672; AID 720582, 2013;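 active = inhibition above a per-campaign cutoff equal to the mean of compounds falling between control-based bounds plus 3 SD, cut at about 20% in these data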;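 also: 0% = DMSO wells while the 100% control is not disclosed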
# Target sequence (O14672 214-748 limits assumed): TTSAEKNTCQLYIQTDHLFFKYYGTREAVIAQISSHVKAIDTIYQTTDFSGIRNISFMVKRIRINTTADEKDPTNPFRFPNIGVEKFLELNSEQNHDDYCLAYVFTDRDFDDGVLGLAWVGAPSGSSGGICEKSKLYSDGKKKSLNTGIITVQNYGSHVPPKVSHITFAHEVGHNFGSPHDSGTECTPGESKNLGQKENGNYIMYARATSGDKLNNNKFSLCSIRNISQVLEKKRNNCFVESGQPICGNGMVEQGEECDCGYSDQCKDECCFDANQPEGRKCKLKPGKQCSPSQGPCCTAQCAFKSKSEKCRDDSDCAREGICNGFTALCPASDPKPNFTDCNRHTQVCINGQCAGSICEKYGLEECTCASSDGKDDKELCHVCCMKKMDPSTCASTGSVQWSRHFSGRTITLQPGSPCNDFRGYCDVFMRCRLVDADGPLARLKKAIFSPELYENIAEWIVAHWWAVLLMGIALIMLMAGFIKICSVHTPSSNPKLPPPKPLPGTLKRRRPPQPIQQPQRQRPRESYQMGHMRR
# CendR NRP1 mod = modulators of CendR peptide binding to NRP-1, primary screen, biochemical, fluorescence polarization, uHTS | inhibition, % at 25 µM | FAM-RPARPAR peptide binding to NRP-1 | Neuropilin-1 (Homo sapiens), O14786 | 360,000 tested, 0.85% active;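 active = inhibition or corrected inhibition above about 18%, plus a signal ratio from 0.5 to 1.5, limit read from the data, passing the limit was not always enough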
# A3A deaminase = APOBEC3A ssDNA deaminase inhibitors, primary screen, selectivity assay for APOBEC3G inhibitor project, biochemical, FAM/TAMRA oligo cleavage fluorescence; DNA dC->dU-editing enzyme APOBEC-3A (Homo sapiens), P31941; recombinant A3A, FAM/TAMRA ssDNA deamination fluorescence; inhibition, % at 20 µM; AID 493011, 2011; 330,000 tested, 0.41% active;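 active = at least 40% inhibition at 20 µM here, with at most 30% in a related deaminase screen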;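 also: plate controls were A3A with DMSO for no effect and wells lacking A3A enzyme for full effect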
# ADAM10 confirm = human ADAM10 inhibitors, confirmation, biochemical, QFRET, triplicate | shares compounds with ADAM10 inh | ADAM10 QFRET peptide cleavage, EDANS fluorescence | inhibition, % at 6.95 µM | 2,100 tested, 1% active | AID 743208, 2013;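 active = inhibition above about 20% chosen separately for each screening run, limit read from the data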;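 also: 0% = DMSO wells and 100% = marimastat wells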
# ADAM17 ctr = ADAM17 inhibitors, counter-screen for ADAM10 exosite inhibitor project, biochemical, QFRET, high throughput | shares compounds with ADAM10 inh | ADAM17 QFRET peptide cleavage, EDANS fluorescence | inhibition, % at 6.95 µM | 2,100 tested, 0.5% active;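 active = mean triplicate inhibition above the solvent-only control wells' mean plus 3 SD, cut at about 12% in these data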;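 also: 0% = DMSO wells and 100% = marimastat wells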
# An asterisk follows results filed as active; x = no result shown.
SMILES,ADAM17 inh,A3G deaminase,ADAM10 inh,CendR NRP1 mod,A3A deaminase,ADAM10 confirm,ADAM17 ctr
C/C(C=NNC(=O)CSc1nnc(-c2ccc(Cl)cc2)n1-c1ccc(C)cc1)=C\c1ccccc1,2,x,5,x,x,x,x
CC/C(C)=N/Nc1nc2c(c(=O)[nH]c(=O)n2C)n1CCc1ccccc1,-31,-3,-84,-14,2,x,x
COc1ccc(Nc2nc(-c3ccccc3O)nc3ccccc23)cc1,5,-7,21*,0,-2,10,3
COc1cc2c(cc1OC)C(c1ccccc1)N(C(=O)c1ccccc1F)CC2 (centres undefined),-1,-3,21*,-3,0,1,0
O=C(N[C@@H](Cc1cccnc1)C(=O)N1CCC[C@H]1C(=O)NCCc1ccccc1Cl)C1CC1,-7,x,-21,x,x,x,x
OCCCn1c(CCNc2nc(-c3ccc(Cl)cc3)cs2)nc2cc(C(F)(F)F)ccc21,2,-5,4,-12,-5,x,x
CCOC(=O)CNC(=O)CSc1nnc(-c2ccccc2)n1CC,0,x,-6,x,x,x,x
COc1ccc(C2NC(=S)N(Cc3ccc(Cl)cc3)C(C)=C2C(C)=O)cc1 (centres undefined),6,x,22*,x,x,3,2
CC(=O)Nc1cccc(C(=O)OC(C(=O)c2ccc(C)c(C)c2)c2ccccc2)c1 (centres undefined),3,5,12,-3,0,x,x
C[C@@H]1COc2cc(NCCO)ccc2S(=O)(=O)N1,1,x,4,x,x,x,x
COC(=O)[C@@]1(OC(C)=O)CC(OC(C)=O)[C@H](OC(C)=O)[C@H](OC(C)=O)C1Br (some centres undefined),-2,x,-1,x,x,x,x
COCCCNC(=O)C[C@H]1C[C@@]2(C(=O)OC)C(=C[C@H](C3CCCC3)O[C@@H]2C)N(Cc2ccco2)C1=O,-1,x,-3,x,x,x,x
COc1ccc(-c2cc(-c3ccc(C)cc3)n[nH]2)c(O)c1,6,-4,33*,6,3,2,2
O=C(c1cccc(Cl)c1)N1CCC(=O)N([C@H](COCc2cccc(Cl)c2)Cc2ccccc2)CC1,7,x,20*,-10,x,4,1
O=C(CN1CCN(S(=O)(=O)c2ccc(Br)cc2)CC1)Nc1ccc(F)cc1,0,-4,-4,2,1,x,x
COc1cccc(Nc2nc(-c3ccccc3O)nc3ccccc23)c1,-3,-3,0,2,1,x,x
COC(=O)c1cc(NC(=O)Nc2cccc(Cl)c2)ccc1Cl,8,-12,20*,-3,-1,6,1
O=C(Nc1ccc2c(c1)OCCO2)C(c1ccnc2ccccc12)N1CCN(c2ccc(F)cc2)CC1 (centres undefined),5,x,12,-3,x,x,x
CCC[C@H]1[C@@H](OC(=O)NC(CC)CC)CC[C@@]23CCCN2C(=O)CCC[C@@H]13,-1,x,0,x,x,x,x
CCCNC(=O)c1cc(C2CCCCN2S(=O)(=O)c2ccccc2)on1 (centres undefined),3,x,84*,0,x,2,1
Cc1cccc(C)c1-c1ccc(CN2C(CC(C)C)C(=O)N(Cc3cn(CCO)nn3)CCS2(=O)=O)cc1 (centres undefined),8,x,22*,1,x,11,3
CCOC1=C2[C@H](c3ccccc3)N(S(=O)(=O)c3ccc(C)cc3)[C@H](C(C)C)[C@H]2C(C#N)(C#N)C(C#N)(C#N)C1,3,x,16,x,x,x,x
C#Cc1ccc([C@@H]2C=C(C(=O)N3CCN(Cc4ccccc4)CC3)O[C@H](OCC)[C@H]2CCCO)cc1,4,-4,24*,14,-3,3,1
COc1cccc(C(=O)N[C@H](C(=O)N2CCC[C@H]2C(=O)NCc2ccccc2)C(C)C)c1,0,x,0,x,x,x,x
O=C(NCc1ccco1)OC1CCC12CCC(c1ccccc1)CC2 (centres undefined),8,x,17,x,x,x,x
SMILES,ADAM17 inh,A3G deaminase,ADAM10 inh,CendR NRP1 mod,A3A deaminase,ADAM10 confirm,ADAM17 ctr
CC(C)[C@H](NC(=O)[C@@H]1CSC2c3ccccc3C(=O)N21)C(=O)NCC1CCCO1 (some centres undefined),1,0,-1,4,-2,x,x
Cc1cc(C)c(C#N)c(SCc2ccccc2)n1,8,-5,23*,1,3,1,1
COc1cccc(NC(=S)NNC(=O)c2ccccc2OC(F)F)c1,7,1,21*,-3,5,1,0
CC(=O)C1=C(C)N(Cc2ccc(F)cc2)C(=S)NC1c1ccc(Cl)cc1 (centres undefined),3,x,13,x,x,x,x
Cc1ccc(Cn2nnc3c(=O)[nH]c(C4CCN(S(=O)(=O)c5ccc(F)cc5)CC4)nc32)cc1,6,-8,21*,-1,-3,1,1
CN(c1ccccc1)S(=O)(=O)c1nnc(NC(=O)c2ccco2)s1,1,-3,48*,10,1,4,1
CC(C)(C)c1ccc(S(=O)(=O)N2CCCC(C(=O)N3CCN(Cc4ccccc4)CC3)C2)cc1 (centres undefined),3,x,19,x,x,x,x
Oc1ccc(C[C@H]2CNC(=S)N2CC2CCCN2C[C@H](Cc2ccc(O)cc2)N2C[C@H](Cc3ccccc3)N(CC3CCCCC3)C2=S)cc1 (some centres undefined),13*,x,20*,-3,x,25*,9
CCOC(=O)c1c(NC(=O)CSc2n[nH]c(-c3ccco3)n2)sc(C)c1C,4,-6,22*,-21,0,0,0
C=CC[C@@H](CC(=O)N(CCO)Cc1ccccc1)C(=O)N[C@H](C)COC(=O)[C@@H](CC=C)Cc1ccc(F)cc1,2,-3,6,4,-1,x,x
NNC(=O)c1cccc(COc2ccccc2Br)c1,5,-3,24*,6,2,1,1
CCCc1ccc(Oc2cn[nH]c2-c2ccc(O)cc2O)cc1,6,-3,22*,-1,-1,7,2
Cc1ccc(C)c(NS(=O)(=O)c2cc(C(=O)NCCC3=CCCCC3)ccc2C)c1,7,-5,20*,-4,-7,4,2
CC1CN(C(=O)Nc2ccc(F)cc2F)CC(C)O1 (centres undefined),-2,-5,5,-4,-3,x,x
CN1C(=O)Cc2cc(S(=O)(=O)N3CCN(c4ccc(Cl)cc4)CC3)ccc21,8,-1,21*,6,-2,-1,0
CCCC1CC(C)(c2csc(Nc3ccc(OCC)cc3)n2)OC1=O (centres undefined),5,-4,21*,-3,-7,8,2

# Screens from PubChem.
